High-throughput results deposited in PubChem by Broad Institute.
A selection follows.
aSyn UTR act: Activators working through SNCA 5'UTR binding (MLPCN) | alpha-synuclein 5'UTR reporter, activators screen | activity score, % (tested at 7.5 µM), hits read low | actives 7.1% (n = 300,000) | AID 1814; in the data active = activity score below about -60%
* = called active by the depositor; + = active, no number; ! = a repeat was not active.

SMILES	aSyn UTR act
Cc1cccc(-c2nc3ccccc3c(=O)[nH]2)c1	-110.7*
Cc1cccc2nc(COc3ccc(-c4ccccc4)cc3)cn12	-121.1*
CNC(C)C#Cc1ccc2c(=O)c3c(OC)cccc3oc2c1 (centres undefined)	-66.4*
Cc1ccc(O)c(C2=Nc3ccccc3C2(C)C)c1	-156.8*
Cc1ccccc1Oc1ccc(Oc2ccccc2C)nn1	-135.8*
Cc1cc(=O)oc2cc(NC(=O)c3cccc(F)c3)ccc12	-151.9*
Cc1cccc(NC(=O)CSc2nc(C)c(CC(=O)c3ccc(Br)cc3)c(C)c2C#N)c1C	49.1
COc1cc(NC(=O)N2CCNC2=O)cc(C(=O)Nc2cccc(C(F)(F)F)c2)c1	67.6
O=C(CC1Nc2ccccc2NC1=O)Nc1ccc2c(c1)OCO2 (centres undefined)	-108.4*
CC(=O)c1ccccc1OC(=O)c1ccc(-c2ccccc2)cc1	-78.4*
N#Cc1ccc(N2CCc3ccccc3C2)c([N+](=O)[O-])c1	81.1
COC(=O)Cc1[nH]n(-c2ccccc2)c(=O)c1C(C)=Nc1ccccc1	-70.8*
CC(=O)c1ccc(NS(=O)(=O)c2cccc(C)c2)cc1	-127.4*
COc1ccc(-c2csc(-c3ccc(O)cc3)n2)cc1	-214.8*
O=c1/c(=C/c2ccc([N+](=O)[O-])cc2)sc2n1CCCN=2	-172.9*
Cc1cc(NC(=O)c2ccccc2Cl)no1	-68.1*
COc1ccc(-c2csc(NC(=O)C3CCCO3)n2)cc1 (centres undefined)	-102.4*
N#Cc1nc(-c2ccc(Cl)cc2)oc1NCc1ccco1	-108.2*
Cc1ccc(NC(=O)CCNC(=O)c2ccc(Cl)cc2)nc1	-79.8*
COc1cc(NC(=O)C/C(C)=N/NC(=O)Cc2ccccc2)c(OC)cc1Cl	-68.8*
COc1ccc(N2CCN(S(=O)(=O)CCNC(=O)Cc3ccc([N+](=O)[O-])cc3)CC2)cc1	65.3
Cc1cc(C)cc(N(C(=O)c2cc3ccccc3oc2=O)C2C=CS(=O)(=O)C2)c1 (centres undefined)	-126.3*
Cc1[nH]c2ccccc2c1C(=O)/C=C/c1ccccc1	-98.2*
CC(Cc1ccccc1)C(=O)Nc1ccc(Br)cc1 (centres undefined)	-81.2*
Cc1ccc(C2CC(c3ccccc3)=NN2c2ccccc2)o1 (centres undefined)	-232.4*
SMILES	aSyn UTR act
CC(=O)O[C@H]1C(=O)[C@@]2(C)C([C@H](OC(=O)c3ccccc3)[C@]3(O)C[C@H](OC(=O)[C@H](O)[C@@H](NC(=O)c4ccccc4)c4ccccc4)C(C)=C1C3(C)C)[C@]1(OC(C)=O)CO[C@@H]1C[C@H]2O (some centres undefined)	101.7
O=C(N/N=C/c1cc([N+](=O)[O-])ccc1O)c1cc(-c2ccccc2)nc2ccccc12	81.3
CC(C)Cc1ccc(/C=C/C(=O)N2CCOCC2)cc1	-161.5*
COc1ccc2c(c1)Cc1sc(NC(=O)c3ccccc3)nc1-2	-223.4*
COc1ccc(-n2c(O)c(/C=N/Nc3nc(C)cc(C)n3)c3ccccc3c2=O)cc1OC	119.9
Cc1cc(=O)[nH]c(N/N=C/c2ccccc2Cl)n1	-76.4*
Cc1cccc(-c2nnc(NC(=O)c3ccco3)s2)c1	-124.5*
Cc1cc2[nH]c3c(c[n+](C)c4ccccc34)c2cc1C	101.2
CC1(C)CC(=O)c2sc(N3CCCCC3)nc2C1	-90.6*
COc1ccc(/C(C)=N/Nc2ccc(C(=O)O)cc2)c(OC)c1	-139.9*
CN(C(=O)c1cc2c(=O)n3ccccc3nc2n1C)C1CCCCC1	-89.6*
CC(=O)c1c(C)[nH]c(C(=O)CSc2nnc(C)s2)c1C	-110.3*
COC(=O)CCn1nnc(-c2ccc(C(C)C)cc2)n1	119.1
CCOc1ccc2nc(SCC(=O)c3ccccc3)sc2c1	-100.0*
O=C(Nc1ccc(-c2nc3cccnc3s2)cc1)c1ccc(Br)o1	-159.2*
O=c1oc2ccccc2nc1/C=C(O)/C=C/c1ccc(F)cc1	-87.6*
O=C(COc1ccccc1)Nc1cccc(-c2nc3cc4ccccc4cc3[nH]2)c1	-140.2*
NC(=O)C1CCN(C(=O)CCSc2ccccc2)CC1	-102.8*
O=C(NC(c1cccnc1)C(F)(F)F)c1cc(COc2ccc3c(c2)CCCC3)on1 (centres undefined)	-104.1*
COc1cccc(/C=C/c2ccc3cccc(O)c3n2)c1OC	-73.5*
O=C(O)c1cnn(-c2nc(-c3ccc(Cl)cc3)cs2)c1C(F)(F)F	-92.0*
CC(C)c1ccc(C2C3=C(COC3=O)Nc3cc4c(cc32)OCO4)cc1 (centres undefined)	122.9
Cc1ccc(NC(=O)O/N=C/c2ccc(F)cc2)cc1	-131.4*
O=C(Cc1cccs1)NCc1cccc(Br)c1	-111.9*
CCCCc1nc2cc(C(=O)N3CCCC3)ccc2o1	-89.7*
SMILES	aSyn UTR act
O=C(CC(=O)c1ccccc1)Nc1cccnc1Cl	-119.4*
O=C(CSc1nnc(NC(=O)c2ccc(F)cc2F)s1)NC1CC1	-68.7*
Cc1cc2cc(OCc3ccccc3)ccc2n1C	-182.5*
O=C(Nc1cccc(F)c1)c1ccc2c(c1)OCO2	-149.0*
CCOC(=O)c1ccc(NC(=S)Nc2ccc(C)cc2)cc1	-145.0*
NC(=O)c1oc2ccccc2c1NC(=O)C1COc2ccccc2O1 (centres undefined)	-85.7*
CS(=O)(=O)N1N=C(c2ccccc2)CC1c1ccc2c(c1)OCO2 (centres undefined)	-274.7*
O=[N+]([O-])c1ccc(NCc2ccc(Cl)cc2)nc1	-104.9*
O=C(NCCc1ccc(F)cc1)c1ccc([N+](=O)[O-])cc1	-77.5*
Cn1c(C(=O)NCc2ccccn2)cc2c(=O)n3ccccc3nc21	-88.6*
COC(=O)N/N=C\c1ccc(-c2cc(Cl)c(Cl)cc2Cl)o1	54.5
Cc1cc(C)nc(Nc2n[nH]c(-c3ccc(C(C)(C)C)cc3)n2)n1	-129.5*
ClCc1csc(N/N=C/c2cccs2)n1	-72.1*
CCOC(=O)c1[nH]c2c(c1-c1ccccc1)C(=O)CC(c1ccccc1)C2 (centres undefined)	-65.8*
Cc1ccc(Nc2nc(-c3ccccc3)c(CC(=O)O)s2)cc1	-154.8*
COc1ccc(N2C(=O)c3ccccc3NC23CCC(C)CC3)cc1 (centres undefined)	-106.0*
O=C(Nc1ccccc1)OCc1cc(-c2ccccc2Cl)on1	-160.4*
COc1cc(-c2noc(C)c2C#Cc2ccc(N)cc2)cc(OC)c1OC	87.8
N#CCc1ccc(C(=O)c2ccccc2)s1	-69.6*
S=C(Nc1ccc(OCc2ccccc2)cc1)Nc1cccc(Cl)c1Cl	-102.1*
CC(C)c1ccc2[nH]c3c(c2c1)[C@@H]1CCN2C(=O)CCC[C@H](C3)[C@H]12	-92.6*
Oc1ccc(CNc2ccc(F)cc2)c2cccnc12	75.6
COc1ccc(-n2nc([N+](=O)[O-])c(=NCc3cccnc3)n2O)cc1	-121.0*
O=C(Oc1c(CN2CCOCC2)cc(Cl)c2cccnc12)c1ccccc1Cl	105.2
CC(=O)Nc1ccc2c(c1)ncn2-c1ccccc1	-110.0*
SMILES	aSyn UTR act
O=C(Cc1csc(Nc2nc(=S)[nH]c3ccccc23)n1)NCCCN1CCN(c2ccccc2F)CC1	91.5
O=C(Cc1ccccc1)Nc1cc2c(cc1Cl)OCCCO2	-146.9*
CCOC(=O)C1CCCCN1C(=O)CCc1nnc(-c2ccc3c(c2)OCO3)o1 (centres undefined)	-65.2*
O=C(/C=C/c1c(F)cccc1Cl)Nc1cccnc1	-111.3*
O=c1[nH]c2ccccc2nc1/C=C(\O)c1cccs1	-174.0*
CN(C)CCN(C(=O)c1cccs1)c1nc2cc3c(cc2s1)OCCO3	-105.7*
c1ccc(-c2ccc3c(n2)CCCO3)cc1	-112.8*
Nc1cc(N)nc(SCc2ccccc2)n1	-110.3*
COc1ccc(CCn2c(-c3ccccc3)nc3c(c(=O)c4ccccc4n3C)c2=O)cc1	-86.4*
Cc1ccc2oc(/N=C(\N)NC(=O)C(C)(C)C)nc2c1	96.1
CC(=O)Nc1cccc(N/C=C(\C=O)c2nc3ccccc3o2)c1	-102.4*
